Columns and labels:
Experiment in all cases: DAPPL (digital affinity profiling via proximity ligation, sequencing); 10 mM Tris-HCl pH 7.5, 50 mM NaCl, 1 mM DTT, 4% glycerol, room temperature, 30 min; GST-TFs on glutathione beads, 16-mer random dsDNA library, 0.1% formaldehyde crosslink after washing; high values mean tight binding
[1] = target: T1, FLI1 (Homo sapiens, UniProt Q01543 1-452); conditions: protein: recombinant; tags: N-terminal GST; dsDNA, one strand shown
T1 sequence: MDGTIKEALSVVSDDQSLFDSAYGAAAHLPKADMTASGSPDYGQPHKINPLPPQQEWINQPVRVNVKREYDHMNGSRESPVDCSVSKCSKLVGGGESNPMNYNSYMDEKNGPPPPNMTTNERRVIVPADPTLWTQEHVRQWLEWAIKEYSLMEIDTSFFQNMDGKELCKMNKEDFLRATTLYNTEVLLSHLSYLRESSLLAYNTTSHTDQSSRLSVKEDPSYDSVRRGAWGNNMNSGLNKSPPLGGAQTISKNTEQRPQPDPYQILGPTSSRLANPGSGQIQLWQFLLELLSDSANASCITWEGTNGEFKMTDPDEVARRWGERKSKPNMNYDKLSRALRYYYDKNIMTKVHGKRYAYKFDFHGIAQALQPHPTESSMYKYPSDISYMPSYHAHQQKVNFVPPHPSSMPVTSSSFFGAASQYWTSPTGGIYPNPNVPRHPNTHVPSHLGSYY
Outline: (§1)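 Yeast served to express human transcription factors as GST fusions, which were then captured on glutathione beads and labelled with DNA barcodes. Pooled with a tag-only sample, they were incubated with 200 nmole of a 16-mer random double-stranded DNA library for 30 min at room temperature in Tris/NaCl/DTT/glycerol buffer, washed, crosslinked with 0.1% formaldehyde, ligated by proximity, amplified by PCR and sequenced. Dividing each hexamer's read frequency for a factor by its frequency for the tag-only sample gives the binding signal.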

[2] = target: T2, ERG (Homo sapiens, UniProt P11308 1-479); conditions: protein: recombinant; tags: N-terminal GST; dsDNA, one strand shown
T2 sequence: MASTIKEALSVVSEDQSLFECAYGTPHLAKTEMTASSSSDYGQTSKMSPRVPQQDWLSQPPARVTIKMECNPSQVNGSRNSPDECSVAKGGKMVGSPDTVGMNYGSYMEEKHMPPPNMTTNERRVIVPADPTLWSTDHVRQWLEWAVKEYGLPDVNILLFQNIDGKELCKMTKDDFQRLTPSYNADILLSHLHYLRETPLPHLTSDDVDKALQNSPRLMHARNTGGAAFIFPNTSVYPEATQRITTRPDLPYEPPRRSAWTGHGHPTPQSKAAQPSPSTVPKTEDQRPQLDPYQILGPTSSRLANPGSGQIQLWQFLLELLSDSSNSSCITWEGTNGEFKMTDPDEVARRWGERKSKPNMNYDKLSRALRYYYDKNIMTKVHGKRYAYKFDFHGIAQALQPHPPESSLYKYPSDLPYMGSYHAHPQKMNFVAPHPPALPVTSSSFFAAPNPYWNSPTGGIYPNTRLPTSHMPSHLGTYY
Outline: as §1

[3] = target: ELF1 (Homo sapiens, UniProt P32519 1-619); conditions: protein: recombinant; tags: N-terminal GST; dsDNA, one strand shown
Outline: as §1

[4] = target: T3, EHF (Homo sapiens, UniProt Q9NZC4 1-300); conditions: protein: recombinant; tags: N-terminal GST; dsDNA, one strand shown
T3 sequence: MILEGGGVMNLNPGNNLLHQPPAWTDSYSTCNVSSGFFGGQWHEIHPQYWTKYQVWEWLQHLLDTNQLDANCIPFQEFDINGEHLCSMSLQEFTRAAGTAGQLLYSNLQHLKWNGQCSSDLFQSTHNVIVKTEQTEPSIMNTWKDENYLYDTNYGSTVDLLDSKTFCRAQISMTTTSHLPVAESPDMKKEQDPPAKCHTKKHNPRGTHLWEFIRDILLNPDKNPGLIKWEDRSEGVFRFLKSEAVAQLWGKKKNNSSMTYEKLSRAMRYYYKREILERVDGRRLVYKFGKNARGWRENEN
Outline: as §1

[5] = target: SPI1 (Homo sapiens, UniProt P17947 1-270); conditions: protein: recombinant; tags: N-terminal GST; dsDNA, one strand shown
Outline: as §1

[6] = target: SPIB (Homo sapiens, UniProt Q01892 1-262); conditions: protein: recombinant; tags: N-terminal GST; dsDNA, one strand shown
Outline: as §1

[7] = target: T4, FEV (Homo sapiens, UniProt Q99581 1-238); conditions: protein: recombinant; tags: N-terminal GST; dsDNA, one strand shown
T4 sequence: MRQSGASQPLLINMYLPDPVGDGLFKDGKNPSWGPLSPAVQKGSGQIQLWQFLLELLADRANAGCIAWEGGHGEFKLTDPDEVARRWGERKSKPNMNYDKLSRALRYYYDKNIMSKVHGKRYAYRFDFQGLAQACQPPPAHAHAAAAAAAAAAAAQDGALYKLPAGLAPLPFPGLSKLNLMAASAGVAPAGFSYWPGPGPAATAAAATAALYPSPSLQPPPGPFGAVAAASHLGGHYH
Outline: as §1

[8] = target: ETV5 (Homo sapiens, UniProt P41161 1-510); conditions: protein: recombinant; tags: N-terminal GST; dsDNA, one strand shown
Outline: as §1

[9] = target: HSF1 (Homo sapiens, UniProt Q00613 1-529); conditions: protein: recombinant; tags: N-terminal GST; chain copies: 3; dsDNA, one strand shown
Outline: as §1

[10] = target: T5, SPIC (Homo sapiens, UniProt Q8N5J4 1-248); conditions: protein: recombinant; tags: N-terminal GST; dsDNA, one strand shown
T5 sequence: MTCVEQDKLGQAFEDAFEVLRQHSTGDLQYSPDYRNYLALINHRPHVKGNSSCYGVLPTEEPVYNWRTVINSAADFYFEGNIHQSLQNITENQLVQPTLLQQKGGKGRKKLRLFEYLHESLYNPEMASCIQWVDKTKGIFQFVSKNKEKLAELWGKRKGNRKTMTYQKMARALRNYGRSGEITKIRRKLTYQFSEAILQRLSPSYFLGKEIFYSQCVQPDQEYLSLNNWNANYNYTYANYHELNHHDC
Outline: as §1

[11] = target: ELF4 (Homo sapiens, UniProt Q99607 1-663); conditions: protein: recombinant; tags: N-terminal GST; dsDNA, one strand shown
Outline: as §1

[12] = target: T6, ELK4 (Homo sapiens, UniProt P28324-2 1-405); conditions: protein: recombinant; tags: N-terminal GST; dsDNA, one strand shown
T6 sequence: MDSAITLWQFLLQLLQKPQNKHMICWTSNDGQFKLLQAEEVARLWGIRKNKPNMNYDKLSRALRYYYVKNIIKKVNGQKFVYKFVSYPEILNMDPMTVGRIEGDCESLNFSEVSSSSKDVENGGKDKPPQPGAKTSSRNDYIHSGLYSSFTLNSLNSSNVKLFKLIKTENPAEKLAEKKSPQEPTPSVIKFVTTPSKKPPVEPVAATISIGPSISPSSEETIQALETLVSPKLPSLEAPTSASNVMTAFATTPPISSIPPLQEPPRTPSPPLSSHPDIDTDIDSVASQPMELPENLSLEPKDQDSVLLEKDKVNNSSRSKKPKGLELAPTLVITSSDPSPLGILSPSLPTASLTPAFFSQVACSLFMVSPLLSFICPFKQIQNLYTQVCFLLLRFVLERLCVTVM
Outline: as §1

[13] = target: T7, ETV2 (Homo sapiens, UniProt O00321 1-342); conditions: protein: recombinant; tags: N-terminal GST; dsDNA, one strand shown
T7 sequence: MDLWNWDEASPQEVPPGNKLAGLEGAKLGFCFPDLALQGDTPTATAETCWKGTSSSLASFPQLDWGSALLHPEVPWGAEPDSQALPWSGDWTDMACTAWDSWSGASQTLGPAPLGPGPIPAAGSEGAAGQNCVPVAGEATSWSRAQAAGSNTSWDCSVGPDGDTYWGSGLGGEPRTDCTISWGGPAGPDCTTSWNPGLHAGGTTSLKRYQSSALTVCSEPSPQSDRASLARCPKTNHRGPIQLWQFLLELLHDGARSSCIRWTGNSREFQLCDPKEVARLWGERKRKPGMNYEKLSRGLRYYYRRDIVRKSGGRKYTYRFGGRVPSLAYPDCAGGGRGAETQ
Outline: as §1

[14] = target: CRX (Homo sapiens, UniProt O43186 1-299); conditions: protein: recombinant; tags: N-terminal GST; dsDNA, one strand shown
Outline: as §1

[15] = target: ETV1 (Homo sapiens, UniProt P50549 1-477); conditions: protein: recombinant; tags: N-terminal GST; dsDNA, one strand shown
Outline: as §1

Chain of HSF1 (Q00613 whole entry): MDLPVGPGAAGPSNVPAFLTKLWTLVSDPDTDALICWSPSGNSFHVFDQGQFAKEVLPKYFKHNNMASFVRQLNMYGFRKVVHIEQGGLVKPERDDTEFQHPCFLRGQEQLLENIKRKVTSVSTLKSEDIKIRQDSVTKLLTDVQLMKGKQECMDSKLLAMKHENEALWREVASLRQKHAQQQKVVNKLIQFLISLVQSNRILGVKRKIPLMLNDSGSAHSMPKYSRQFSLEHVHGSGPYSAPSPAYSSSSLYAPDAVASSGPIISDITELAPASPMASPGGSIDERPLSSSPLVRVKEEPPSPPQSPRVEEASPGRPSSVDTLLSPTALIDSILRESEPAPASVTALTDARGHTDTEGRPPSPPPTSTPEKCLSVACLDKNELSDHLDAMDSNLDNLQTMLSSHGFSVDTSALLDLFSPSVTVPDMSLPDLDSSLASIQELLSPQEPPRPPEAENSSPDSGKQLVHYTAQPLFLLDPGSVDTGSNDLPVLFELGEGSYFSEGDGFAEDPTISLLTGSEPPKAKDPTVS
Chain of CRX (O43186 whole entry): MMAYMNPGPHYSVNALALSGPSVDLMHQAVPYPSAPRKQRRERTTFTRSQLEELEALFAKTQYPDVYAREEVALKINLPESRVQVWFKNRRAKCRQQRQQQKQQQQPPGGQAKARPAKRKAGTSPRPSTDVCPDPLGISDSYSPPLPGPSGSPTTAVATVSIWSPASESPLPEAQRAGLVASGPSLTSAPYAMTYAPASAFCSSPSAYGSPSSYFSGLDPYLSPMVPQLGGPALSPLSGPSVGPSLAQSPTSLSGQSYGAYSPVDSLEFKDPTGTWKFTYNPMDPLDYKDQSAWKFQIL
Chain of ELF1 (P32519 whole entry): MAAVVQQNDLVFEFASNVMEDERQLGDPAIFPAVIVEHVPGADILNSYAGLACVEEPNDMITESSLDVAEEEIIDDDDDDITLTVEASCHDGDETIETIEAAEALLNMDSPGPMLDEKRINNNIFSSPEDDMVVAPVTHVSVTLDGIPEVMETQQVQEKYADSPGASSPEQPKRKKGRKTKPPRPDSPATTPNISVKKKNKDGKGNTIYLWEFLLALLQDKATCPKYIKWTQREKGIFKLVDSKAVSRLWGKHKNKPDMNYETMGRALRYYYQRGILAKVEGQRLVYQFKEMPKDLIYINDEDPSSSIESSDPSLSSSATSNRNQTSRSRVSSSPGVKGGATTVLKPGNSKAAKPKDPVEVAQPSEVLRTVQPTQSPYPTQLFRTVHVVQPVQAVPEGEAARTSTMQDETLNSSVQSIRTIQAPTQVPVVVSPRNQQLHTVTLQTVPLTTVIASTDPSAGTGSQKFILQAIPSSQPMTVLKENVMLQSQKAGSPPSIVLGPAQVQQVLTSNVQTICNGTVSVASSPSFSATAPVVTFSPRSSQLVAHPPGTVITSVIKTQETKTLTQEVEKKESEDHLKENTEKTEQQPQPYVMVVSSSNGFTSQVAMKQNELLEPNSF
Chain of ETV1 (P50549 whole entry): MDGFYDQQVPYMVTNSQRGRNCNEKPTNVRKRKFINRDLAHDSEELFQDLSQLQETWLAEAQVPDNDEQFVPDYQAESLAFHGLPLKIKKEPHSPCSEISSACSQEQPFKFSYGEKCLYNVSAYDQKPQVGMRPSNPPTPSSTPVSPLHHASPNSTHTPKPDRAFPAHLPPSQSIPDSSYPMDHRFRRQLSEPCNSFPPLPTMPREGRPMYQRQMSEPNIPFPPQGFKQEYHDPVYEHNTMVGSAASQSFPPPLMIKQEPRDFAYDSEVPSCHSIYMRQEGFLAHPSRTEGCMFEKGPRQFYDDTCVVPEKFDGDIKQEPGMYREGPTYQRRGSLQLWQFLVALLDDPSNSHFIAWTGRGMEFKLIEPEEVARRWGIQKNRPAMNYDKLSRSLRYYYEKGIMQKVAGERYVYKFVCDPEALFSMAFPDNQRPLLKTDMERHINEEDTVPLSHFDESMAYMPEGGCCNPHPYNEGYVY
Chain of ELF4 (Q99607 whole entry): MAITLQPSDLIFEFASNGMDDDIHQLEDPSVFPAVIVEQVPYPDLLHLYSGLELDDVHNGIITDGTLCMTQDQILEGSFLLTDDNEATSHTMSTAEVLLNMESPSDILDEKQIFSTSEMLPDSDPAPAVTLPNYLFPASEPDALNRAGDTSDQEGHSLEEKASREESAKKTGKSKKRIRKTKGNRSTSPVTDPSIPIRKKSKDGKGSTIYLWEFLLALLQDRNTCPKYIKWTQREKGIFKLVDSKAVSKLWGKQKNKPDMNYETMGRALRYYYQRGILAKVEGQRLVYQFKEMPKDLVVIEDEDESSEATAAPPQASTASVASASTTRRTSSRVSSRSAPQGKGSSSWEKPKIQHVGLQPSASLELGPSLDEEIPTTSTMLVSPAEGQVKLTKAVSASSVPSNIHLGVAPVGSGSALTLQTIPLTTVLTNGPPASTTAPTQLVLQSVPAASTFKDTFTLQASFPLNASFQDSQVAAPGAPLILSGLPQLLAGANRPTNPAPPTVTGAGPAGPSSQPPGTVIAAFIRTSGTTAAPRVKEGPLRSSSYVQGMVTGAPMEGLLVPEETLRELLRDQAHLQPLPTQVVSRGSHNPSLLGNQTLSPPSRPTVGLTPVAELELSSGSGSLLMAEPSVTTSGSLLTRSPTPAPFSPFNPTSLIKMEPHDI
Chain of SPIB (Q01892 whole entry): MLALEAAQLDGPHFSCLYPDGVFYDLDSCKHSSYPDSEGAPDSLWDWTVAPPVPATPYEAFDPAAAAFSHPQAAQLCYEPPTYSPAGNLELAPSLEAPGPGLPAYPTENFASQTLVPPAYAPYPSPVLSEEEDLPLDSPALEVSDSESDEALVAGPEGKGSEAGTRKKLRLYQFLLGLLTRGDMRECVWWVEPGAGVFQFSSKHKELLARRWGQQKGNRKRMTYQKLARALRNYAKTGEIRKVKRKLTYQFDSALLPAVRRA
Chain of ETV5 (P41161 whole entry): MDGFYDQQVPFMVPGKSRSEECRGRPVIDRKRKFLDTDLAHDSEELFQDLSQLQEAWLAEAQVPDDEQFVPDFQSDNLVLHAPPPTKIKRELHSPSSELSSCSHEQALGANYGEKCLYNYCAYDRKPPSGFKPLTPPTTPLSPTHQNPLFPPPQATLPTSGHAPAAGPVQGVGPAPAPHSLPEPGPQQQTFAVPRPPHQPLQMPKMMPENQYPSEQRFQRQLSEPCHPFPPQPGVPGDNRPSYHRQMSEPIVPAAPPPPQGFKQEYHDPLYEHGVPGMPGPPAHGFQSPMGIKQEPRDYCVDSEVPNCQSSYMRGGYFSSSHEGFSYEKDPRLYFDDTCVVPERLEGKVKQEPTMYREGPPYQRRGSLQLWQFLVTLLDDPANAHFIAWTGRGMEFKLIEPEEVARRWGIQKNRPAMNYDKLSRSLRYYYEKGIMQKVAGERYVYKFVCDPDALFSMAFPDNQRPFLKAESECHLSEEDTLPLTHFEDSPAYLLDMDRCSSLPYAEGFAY

## CGAAAT
[1]
  binding signal: 1.05 fold enrichment (6-mer frequency, TF over GST control)
[2]
  binding signal: 1.02 fold enrichment (6-mer frequency, TF over GST control)
[3]
  binding signal: 1.01 fold enrichment (6-mer frequency, TF over GST control)
[4]
  binding signal: 1.07 fold enrichment (6-mer frequency, TF over GST control)
[5]
  binding signal: 1.09 fold enrichment (6-mer frequency, TF over GST control)
[6]
  binding signal: 1.07 fold enrichment (6-mer frequency, TF over GST control)
[7]
  binding signal: 1 fold enrichment (6-mer frequency, TF over GST control)
[8]
  binding signal: 1 fold enrichment (6-mer frequency, TF over GST control)
[9]
  binding signal: 1.4 fold enrichment (6-mer frequency, TF over GST control)
[10]
  binding signal: 1.01 fold enrichment (6-mer frequency, TF over GST control)
[11]
  binding signal: 1.01 fold enrichment (6-mer frequency, TF over GST control)
[12]
  binding signal: 1.18 fold enrichment (6-mer frequency, TF over GST control)
[13]
  binding signal: 1.06 fold enrichment (6-mer frequency, TF over GST control)
[14]
  binding signal: 1.07 fold enrichment (6-mer frequency, TF over GST control)
[15]
  binding signal: 1.02 fold enrichment (6-mer frequency, TF over GST control)
